Most compounds without a hit are left out; they make up all but 2.2% or so of the library.
APP transl inh = APP translation inhibition; SH-SY5Y APP 5'UTR-luciferase reporter, luminescence; inhibition, % at 2 µM; 190,000 tested, 0.82% active; AID 1285;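 active means inhibition above a set limit, derived from the sample mean plus 3 SD, cut at about 45% in these data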
aSyn 5UTR inh = MLPCN primary screen, SNCA 5' untranslated region; 300,000 tested, 0.82% active; alpha-synuclein 5'UTR reporter, inhibitor activity; inhibition, % (tested at 7.5 µM); in the data active means inhibition above about 60%;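 further: H4 neuroglioblastoma cells stably carrying SNCA 5'UTR luciferase fusion; 0% = DMSO wells and 100% = positive control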
IEC-6 tox-1 = IEC-6 cytotoxicity, counter-screen for KLF5 inhibitors | luminescence viability | inhibition, % at 5 µM | 290,000 tested, 0.78% active;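 further: 0% = plate median of test compound wells and 100% = cytotoxic reference compound wells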
BaF3 parental = parental Ba/F3 viability inhibition as JAK2V617F counter-screen; 220,000 tested, 1.1% active; AID 1486; CellTiter-Glo ATP luminescence; inhibition, % at 5.6 µM;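 active means inhibition above a per-campaign cutoff, the mean inhibition of all tested compounds plus 3 SD, cut at about 27% in these data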;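 further: 0% = DMSO wells and 100% = JAK Inhibitor I control wells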
Ba/F3 V617F tox = loss of viability in JAK2V617F-driven Ba/F3 cells. Ba/F3 EpoR-JAK2V617F viability, ATP luminescence. inhibition, % at 5.6 µM. 220,000 tested, 1.1% active. AID 1446;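 active means inhibition above the campaign mean plus 3 SD over all tested compounds, cut at about 24% in these data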;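 further: cytokine-independent growth of Ba/F3 cells driven by EpoR plus mutant JAK2; 0% = DMSO-treated cells and 100% = JAK inhibitor I control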
KLF5 inh = kruppel-like factor 5 inhibition; inhibition, % at 5 µM; 290,000 tested, 0.23% active; DLD-1 KLF5 promoter-luciferase reporter, luminescence;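 active means inhibition above a per-plate limit of that plate's mean compound inhibition plus 3 SD, cut at about 60% in these data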;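 further: 0% = DMSO wells and 100% = LY294002 at 200 µM; higher means less KLF5 promoter-driven luciferase light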
KLF5 confirm = confirmation of KLF5 inhibitors; shares compounds with KLF5 inh; DLD-1 KLF5 promoter firefly luciferase reporter, luminescence; inhibition, % at 4 µM; 610 tested, 79% active; AID 1834;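 active means inhibition above a set limit taken from the earlier primary screen, cut at about 63% in these data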;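 further: 0% = DMSO wells and 100% = LY294002 at 200 µM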
IEC-6 tox-2 = kills rat IEC-6 cells in KLF5 counter-screen; inhibition, % at 4 µM; shares compounds with KLF5 inh; IEC-6 rat intestinal cells, viability luminescence; AID 1905; 610 tested, 56% active; in the data active means inhibition above about 23%;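 further: cells exposed to compounds for 48 hours before viability read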
IEC-6 tox confirm = IEC-6 cytotoxicity, confirmation assay; AID 1907; 1,900 tested, 63% active; inhibition, % at 5 µM; IEC-6 rat intestinal epithelial viability, luminescence; shares compounds with IEC-6 tox-1;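 further: 0% = vehicle and 100% = reference cytotoxic drug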
Active calls of the source: *. Unless noted, no stated cut-off is given here; in the data, active means inhibition above about 22%; inactive means the rest.

COc1cc2c(c(OC)c1OC)-c1ccc(N(C)CC(OC)OC)c(=O)cc1[C@@H](NC(C)=O)CC2 was read as aSyn 5UTR inh 84*, IEC-6 tox-1 92*, KLF5 inh 86*, KLF5 confirm 86*, IEC-6 tox-2 61* and IEC-6 tox confirm 66*.
Screening Cc1ccsc1-c1nc(CN2C[C@@H](C)O[C@@H](C)C2)c(C)o1 returned APP transl inh 4, aSyn 5UTR inh 16, IEC-6 tox-1 0, BaF3 parental 3, Ba/F3 V617F tox 3 and KLF5 inh -13.
Cc1cc(/C=N/NC(N)=S)c(C)n1-c1ccc(Br)cc1 was read as APP transl inh -22, aSyn 5UTR inh 6, IEC-6 tox-1 6, BaF3 parental 14, Ba/F3 V617F tox 10 and KLF5 inh 5.
For CCCNC1=C(N(C(C)=O)c2cccc(F)c2)C(=O)c2ccccc2C1=O the results were APP transl inh 49*, aSyn 5UTR inh 92*, IEC-6 tox-1 65*, BaF3 parental 104*, Ba/F3 V617F tox 101*, KLF5 inh 96*, KLF5 confirm 51, IEC-6 tox-2 53* and IEC-6 tox confirm 41*.
`COCCCNC(=O)Cc1c(C)c2c(cc(C)c3c(C(C)(C)C)coc32)oc1=O` gave aSyn 5UTR inh 28, IEC-6 tox-1 84*, KLF5 inh 61 and IEC-6 tox confirm 59*.
CCCNC(=O)c1onc(CS(=O)(=O)c2cccc(OC)c2)c1C(=O)NCCC was read as aSyn 5UTR inh 15.
`C/C(=N\NC(=O)CNC(=O)C1COc2ccccc2O1)c1ccc(Cl)cc1` (configuration not stated) gave aSyn 5UTR inh 14, IEC-6 tox-1 1, BaF3 parental 2, Ba/F3 V617F tox -1 and KLF5 inh -8.
For C(=N\Nc1cc(N2CCCCC2)ncn1)/c1ccco1 the results were aSyn 5UTR inh -129, IEC-6 tox-1 -8 and KLF5 inh -107.
Screening COc1cc(NS(=O)(=O)c2ccc(C)cc2)c2ncccc2c1 returned APP transl inh 22, aSyn 5UTR inh 69*, IEC-6 tox-1 79*, BaF3 parental 7, Ba/F3 V617F tox 1, KLF5 inh -15 and IEC-6 tox confirm 74*.
CCCCCC(=O)N[C@@H](c1ccccc1)[C@@H](O)C(=O)O[C@H]1C[C@@]2(O)[C@@H](OC(=O)c3ccccc3)C3[C@](C)(C(=O)[C@H](OC(C)=O)C(=C1C)C2(C)C)[C@@H](O)C[C@H]1OC[C@@]31OC(C)=O (some centres not stated) was read as aSyn 5UTR inh 87*, IEC-6 tox-1 96*, KLF5 inh 66*, KLF5 confirm 84*, IEC-6 tox-2 88* and IEC-6 tox confirm 86*.
Cc1ccc2[nH]c(C(=O)N/N=C/c3ccccc3O)c(C)c2c1 was read as aSyn 5UTR inh -2, IEC-6 tox-1 98*, KLF5 inh 71*, KLF5 confirm 69*, IEC-6 tox-2 17 and IEC-6 tox confirm 54*.
Screening C=CCc1cccc(/C=N/NC(=O)c2ccccc2Br)c1O returned APP transl inh 16, aSyn 5UTR inh 2, IEC-6 tox-1 22, BaF3 parental 4, Ba/F3 V617F tox -3 and KLF5 inh -35.
CSc1nc(N(C)NC(=O)c2ccc(F)cc2)c2ccccc2n1 was read as APP transl inh 95*, aSyn 5UTR inh 77*, IEC-6 tox-1 78*, BaF3 parental 73*, Ba/F3 V617F tox 72*, KLF5 inh 79*, KLF5 confirm 78* and IEC-6 tox-2 61*.
COCc1cc(C)nc(SCC(=O)Nc2ccc3c(c2)n(C)c(=O)n3C)c1C#N was read as aSyn 5UTR inh -9, IEC-6 tox-1 6 and KLF5 inh -4.
